# ± gives the standard deviation of the averaged measurements.
# Legend:
# Experiment in all cases: control-subtracted net OSN firing rate; higher = stronger neuronal activation
# Settings in all cases: odorant dilution (vol/vol): 1/100
# allyl isothiocyanate = compound: C=CCN=C=S [allyl isothiocyanate]
# Method in brief: (§1)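 Values are replicate means from single sensillum recordings of palp or antennal olfactory sensory neurons. Recordings used 1–5-day-old fed female flies, either Scaptomyza species or D. melanogaster wild-type, mutant or at1 empty-neuron lines carrying Or42a homologs, stimulated with 1 s pulses of odorant (1:100 vol/vol in mineral oil or dimethyl sulfoxide, 20 μl on filter paper) into 16 ml/min filtered air. Spikes in a 0.5 s window beginning 0.2 s after onset were background-subtracted, doubled and corrected for solvent.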
# isobutyl isothiocyanate = compound: CC(C)CN=C=S [isobutyl isothiocyanate]
# Method in brief: as §1
# sec-butyl isothiocyanate = compound: CCC(C)N=C=S [sec-butyl isothiocyanate]
# Method in brief: as §1
# cinnamaldehyde = compound: O=C/C=C/c1ccccc1 [cinnamaldehyde]
# Method in brief: as §1
# phenethyl isothiocyanate = compound: S=C=NCCc1ccccc1 [phenethyl isothiocyanate]
# Method in brief: as §1
# butyl isothiocyanate = compound: CCCCN=C=S [butyl isothiocyanate]
# Method in brief: as §1
Target,control-subtracted net OSN firing rate (allyl isothiocyanate) [spikes/s],control-subtracted net OSN firing rate (isobutyl isothiocyanate) [spikes/s],control-subtracted net OSN firing rate (sec-butyl isothiocyanate) [spikes/s],control-subtracted net OSN firing rate (cinnamaldehyde) [spikes/s],control-subtracted net OSN firing rate (phenethyl isothiocyanate) [spikes/s],control-subtracted net OSN firing rate (butyl isothiocyanate) [spikes/s]
S. pallida pb2b-like,2.33 ± 5.3,6 ± 4,8.33 ± 3.4,8.33 ± 7.4,4.33 ± 5.8,–
Canton-S (D. melanogaster) pb2a,1.69 ± 6.9,1.43 ± 7.3,5.43 ± 6.9,4.29 ± 8.4,0 ± 5,–
S. montana pb1b-like,-19 ± 14,-18 ± 11,-8.33 ± 9.7,4 ± 5.4,3.67 ± 2.9,–
S. pallida pb2a-like,9 ± 9.5,5.33 ± 6.4,10.7 ± 9.5,6.67 ± 4.8,3.67 ± 4.6,5 ± 7.6
"Or67dGal4, UAS-Dmel Or42a at1",94.3 ± 58,5.33 ± 7.7,4.33 ± 11,–,–,–
S. flava pb3a-like,6 ± 8.3,4.67 ± 6.8,0.333 ± 11,-2 ± 10,3.33 ± 9.1,–
S. flava pb1a-like,123 ± 14,107 ± 32,30.3 ± 26,16.7 ± 17,-4 ± 3.8,–
S. pallida pb3a-like,-6.33 ± 7,-5.67 ± 5.8,-5 ± 14,1 ± 8.3,-4.33 ± 8.1,–
Canton-S (D. melanogaster) pb2b,-1.54 ± 9,-0.286 ± 8.4,0.571 ± 8.4,5.14 ± 12,-1.14 ± 8.4,–
S. flava pb1b-like,-21 ± 16,-26.3 ± 24,-2.33 ± 32,1.33 ± 17,3 ± 8.8,–
S. hsui pb2a-like,-2 ± 4.7,2 ± 7.3,2 ± 4.7,2.67 ± 8.2,0.333 ± 5,–
S. flava pb2a-like,-1.67 ± 6.9,0.667 ± 5.8,3 ± 7.8,0 ± 6.2,-0.667 ± 5.8,–
S. hsui pb2b-like,0.667 ± 4.1,7 ± 8.2,5.33 ± 6.3,11 ± 9.8,-0.333 ± 6,–
S. montana pb1a-like,126 ± 16,110 ± 18,48.3 ± 20,17 ± 9,4.67 ± 7.9,–
Canton-S (D. melanogaster) pb3b,-3.33 ± 8.2,-1.5 ± 9.8,1.33 ± 7,-1.67 ± 8.6,0 ± 11,–
S. flava pb3b-like,2 ± 14,-3.67 ± 24,-3.33 ± 16,4.33 ± 16,1.33 ± 4.3,–
"Or67dGal4, UAS-Sfla Or42a4 at1",131 ± 22,87 ± 27,29.7 ± 21,–,–,–
"Or67dGal4, UAS-Sfla Or42a2 at1",39.7 ± 29,-2 ± 3.1,-1.71 ± 6.6,–,–,–

Target,control-subtracted net OSN firing rate (allyl isothiocyanate) [spikes/s],control-subtracted net OSN firing rate (isobutyl isothiocyanate) [spikes/s],control-subtracted net OSN firing rate (sec-butyl isothiocyanate) [spikes/s],control-subtracted net OSN firing rate (cinnamaldehyde) [spikes/s],control-subtracted net OSN firing rate (phenethyl isothiocyanate) [spikes/s],control-subtracted net OSN firing rate (butyl isothiocyanate) [spikes/s]
S. hsui pb1b-like,-15 ± 6.4,-3.33 ± 8.7,4.33 ± 7.4,6 ± 16,-3 ± 7.1,–
S. hsui pb3b-like,-2.67 ± 4.5,-1.33 ± 3.9,-3 ± 1.7,2.67 ± 15,-3 ± 5.8,–
S. montana pb3a-like,9.67 ± 6.5,5 ± 8.5,1 ± 7.9,-2.67 ± 16,2.33 ± 10,–
S. montana pb2b-like,2 ± 4.2,3.67 ± 5.3,4.33 ± 6.2,6.67 ± 12,-4.33 ± 4.8,–
S. pallida pb1b-like,-11 ± 11,-8.67 ± 14,-1 ± 13,4.67 ± 8.6,-11 ± 11,–
S. montana pb2a-like,0.667 ± 4.1,1.67 ± 4.5,3 ± 10,13.7 ± 10,2.67 ± 4.3,–
"Or67dGal4, UAS-Sfla Or42a3 at1",127 ± 27,77.7 ± 25,29.4 ± 17,–,–,–
S. pallida pb1a-like,109 ± 21,26 ± 12,17.3 ± 13,19.3 ± 13,3 ± 4.3,–
S. hsui pb1a-like,124 ± 17,10 ± 5.1,8.67 ± 7.3,12.7 ± 16,3.67 ± 8.9,–
S. hsui pb3a-like,0 ± 12,-4.33 ± 7.9,-2 ± 10,6.33 ± 9.9,-4.67 ± 13,–
Canton-S (D. melanogaster) pb3a,7.56 ± 4.9,1.5 ± 6,3.67 ± 8,0 ± 8.4,1.17 ± 5.8,–
S. pallida pb3b-like,-5.67 ± 14,-4 ± 7.9,5.33 ± 17,-6.67 ± 18,-5.67 ± 15,–
Canton-S (D. melanogaster) pb1a,134 ± 36,0.222 ± 8.7,3.56 ± 4.9,7.11 ± 7.2,2 ± 9.3,–
Canton-S (D. melanogaster) pb1b,-8.93 ± 11,1.33 ± 9.2,-0.667 ± 9.4,2.67 ± 9.5,-4.44 ± 6.8,–
S. flava pb2b-like,-0.333 ± 12,-4.33 ± 14,-0.333 ± 6.4,-1.33 ± 7.1,4 ± 15,–
S. montana pb3b-like,3 ± 7.9,-0.667 ± 7.8,3.67 ± 6.9,-1.67 ± 8.2,-2.33 ± 8.7,–
"Or67dGal4, UAS-Spal Or42a at1",201 ± 39,42.2 ± 14,22.8 ± 9.7,–,–,–

# Reference: the supplement of paper PMC11482750
